Experimental data published in PubChem BioAssay.

assay: compounds altering circadian rhythm period length – cell-based, LOPAC library, luminescence reporter (AID 2774); conditions: circadian reporter cells, at 7 µM, actives lie on both sides; call rule not given here;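 further: values are relative to mean of DMSO wells on each plate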

Period change, inactive:
CCn1c(=O)c2[nH]c(-c3ccccc3)nc2n(CC)c1=O -0.165 h
C[C@@H](NC(=O)/C(C#N)=C/c1ccc(O)c(O)c1)c1ccccc1 0.095 h
Cc1c(C)c2c(c(C)c1O)CCC(C)(CN1CCN(c3cc(N4CCCC4)nc(N4CCCC4)n3)CC1)O2 (stereo unspecified) 0.14 h
CC(N)=NCCC[C@H](N)C(=O)O 0.025 h
COc1cc2c(cc1OC)[C@@H](c1ccccc1)CN(C)CC2 0 h
CCCn1c(=O)c2[nH]c(-c3ccc(OCC(=O)Nc4ccc(C#N)cc4)cc3)nc2n(CCC)c1=O 0.13 h
Cc1ccccc1CNc1ncnc2c1ncn2C1OC(CO)C(O)C1O (stereo unspecified) -0.235 h
COc1ccccc1N1CCN(CCCCNS(=O)(=O)c2cccc3c(N(C)C)cccc23)CC1 0.125 h
COc1cc2nc(N3CC=[N+](C(=O)c4ccco4)CC3)nc(N)c2cc1OC 0.01 h
CCN1CCC[C@H]1CNC(=O)c1c(OC)ccc(I)c1O 0.025 h
CC(C)C[C@H](N)CSSC[C@@H](N)CC(C)C -0.095 h
CC(C)[C@@H](CO)Nc1nc(Nc2cccc(Cl)c2)c2ncn(C(C)C)c2n1 -0.115 h
O=C(Cc1ccc(Cl)c(Cl)c1)OCCN1CCCC1 -0.095 h
N#CC(Cc1ccc(O)c(O)c1)C(=O)N1CCc2ccccc21 (stereo unspecified) 0.025 h
N[C@H](CCC(=O)NCS(=O)(=O)O)C(=O)O 0.005 h
CCn1cc(C(=O)O)c(=O)c2ccc(Cc3ccccc3)nc21 -0.035 h
CCCCC#Cc1nc(N)c2ncn([C@@H]3O[C@H](C(=O)NCC)[C@@H](O)[C@H]3O)c2n1 -0.015 h
CC(=O)NCCc1ccc(O)c(O)c1 -0.045 h
CC(C)[C@@H]1NC(=O)[C@H](CCCCN)NC(=O)[C@@H](Cc2c[nH]c3ccccc23)NC(=O)[C@H](Cc2ccc(O)cc2)NC(=O)[C@H](C)N(C)C(=O)[C@H](Cc2ccccc2)NC1=O -0.2 h
CCCCCCCCCCCCC/C=C/C(O)C(N)CO (stereo unspecified) 0.015 h
O=C(O)CCCCCC[C@H]1C(=O)NC(=O)N1CC[C@@H](O)C1CCCCC1 0.18 h
CCCCN1CCC(COC(=O)c2cc(Cl)c(N)c3c2OCCO3)CC1 -0.095 h
Nc1ncnc2c1ncn2[C@@H]1O[C@H](C(=O)NC2CC2)[C@H](O)C1O (stereo partly specified) -0.165 h
OC[C@H]1O[C@@H](n2cnc3c(NCCc4ccccc4)ncnc32)C(O)[C@H]1O (stereo partly specified) 0.19 h
CN1C2CCC1CC(NC(=O)c1nn(C)c3ccccc13)C2 (stereo unspecified) 0.265 h
Cn1cnc2c(NC3CCCC3)ncnc21 0.425 h
COc1ccc2c(c1)c(CC(=O)O)c(C)n2Cc1ccc(F)cc1 -0.005 h
NC(=NCCC[C@H](N)C(=O)O)NO -0.09 h
O=S(=O)(O)C1CCNCC1 0.07 h
OC[C@H]1O[C@@H](n2cnc3c(N[C@H]4CC5CCC4C5)ncnc32)[C@H](O)[C@@H]1O (stereo partly specified) -0.33 h
COc1cc(OC)cc(C(CNc2ncnc3c2ncn3[C@@H]2O[C@H](CO)[C@H](O)C2O)c2ccccc2C)c1 (stereo partly specified) -0.11 h
C[N+](C)(C)CCC(=O)c1cccc2ccccc12 -0.475 h
CCCCCCCCCCCCCCCC(=O)NCC(COP(=O)([O-])OCC[N+](C)(C)C)OCC (stereo unspecified) -0.285 h
O=C(Nc1cc(C(=O)Nc2ccc(S(=O)(=O)O)cc2S(=O)(=O)O)cc(C(=O)Nc2ccc(S(=O)(=O)O)cc2S(=O)(=O)O)c1)Nc1cc(C(=O)Nc2ccc(S(=O)(=O)O)cc2S(=O)(=O)O)cc(C(=O)Nc2ccc(S(=O)(=O)O)cc2S(=O)(=O)O)c1 -0.05 h
COc1cc(C(O)CO)ccc1O (stereo unspecified) (tested in a mixture with another compound) 0.16 h
Cc1cc(C)c(NC(=O)C[C@H](CC(=O)O)c2cccc3ccccc23)c(C(=O)N2CCC3(CCCC3)CC2)c1 0.275 h
